In the supplement of paper PMC6555819:

Columns and labels:
Experiment in all cases: PBM binding z-score (relative to random genomic background probes); higher = stronger binding; sequences stand for … in GC…GCGATTGACAGCGTAGAATGAAGG
[1] = tested on: FXR:RXRa (NR concentration 270 nM, RXRa partner concentration 90 nM)
Method in brief: (§1)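 Ligand-free nuclear receptor dimers were bound for 1 h to custom Agilent 4×180K protein-binding microarrays. Detection used antibodies against each partner (one per run). Binding z-scores rest on regression-normalized fluorescence, with random background probes as the reference.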

[2] = tested on: LXRa:RXRa (NR concentration 270 nM, RXRa partner concentration 90 nM)
Method in brief: as §1

[3] = tested on: LXRa homodimer (NR concentration 270 nM)
Method in brief: as §1

[4] = tested on: LXRb:RXRa (NR concentration 270 nM, RXRa partner concentration 90 nM)
Method in brief: as §1

[5] = tested on: LXRb homodimer (NR concentration 270 nM)
Method in brief: as §1

[6] = tested on: PPARa:RXRa (NR concentration 270 nM, RXRa partner concentration 90 nM)
Method in brief: as §1

[7] = tested on: PPARg:RXRa (NR concentration 180 nM, RXRa partner concentration 90 nM)
Method in brief: as §1

[8] = tested on: PPARg:RXRa 270nM:90nM, anti-RXR (NR concentration 270 nM, RXRa partner concentration 90 nM)
Method in brief: as §1

[9] = tested on: PPARg:RXRa 30nM:10nM, anti-RXR (NR concentration 30 nM, RXRa partner concentration 10 nM)
Method in brief: as §1

[10] = tested on: PPARg:RXRa 90nM:30nM, anti-RXR (NR concentration 90 nM, RXRa partner concentration 30 nM)
Method in brief: as §1

[11] = tested on: PPARg:RXRa DBDmut IVT, anti-RXR (DBD mutation: RXRa K156A/R161A, NR concentration 270 nM, RXRa partner concentration 90 nM)
Method in brief: as §1

[12] = tested on: PPARg:RXRa IVT, anti-PPARg (NR concentration 270 nM, RXRa partner concentration 90 nM)
Method in brief: as §1

[13] = tested on: PPARg DBDmut:RXRa IVT, anti-PPARg (DBD mutation: PPARg1 K132A/R137A, NR concentration 270 nM, RXRa partner concentration 90 nM)
Method in brief: as §1

[14] = tested on: PPARg DBDmut IVT, anti-PPARg (DBD mutation: PPARg1 K132A/R137A, NR concentration 270 nM)
Method in brief: as §1

[15] = tested on: PPARg homodimer (NR concentration 180 nM)
Method in brief: as §1

[16] = tested on: PXR:RXRa (NR concentration 270 nM, RXRa partner concentration 90 nM)
Method in brief: as §1

[17] = tested on: PXR homodimer (NR concentration 270 nM)
Method in brief: as §1

[18] = tested on: RARa:RXR (NR concentration 270 nM, RXRa partner concentration 90 nM)
Method in brief: as §1

[19] = tested on: RARa homodimer (NR concentration 270 nM)
Method in brief: as §1

[20] = tested on: RARb:RXRa (NR concentration 270 nM, RXRa partner concentration 90 nM)
Method in brief: as §1

Sequence | PBM binding z-score [1] | PBM binding z-score [2] | PBM binding z-score [3] | PBM binding z-score [4] | PBM binding z-score [5] | PBM binding z-score [6] | PBM binding z-score [7] | PBM binding z-score [8] | PBM binding z-score [9] | PBM binding z-score [10] | PBM binding z-score [11] | PBM binding z-score [12] | PBM binding z-score [13] | PBM binding z-score [14] | PBM binding z-score [15] | PBM binding z-score [16] | PBM binding z-score [17] | PBM binding z-score [18] | PBM binding z-score [19] | PBM binding z-score [20]
CCGACCGGGGCAGAAAGGTTACCATACCATCCGG | 0.539 | 0.79 | -0.149 | 0.91 | -1.19 | 1.89 | 0.899 | 1.07 | -0.267 | 0.343 | -0.478 | -0.0375 | -0.85 | -1.32 | 0.496 | 1.16 | -0.029 | 1.83 | -0.144 | 2.06
ACTAGCAGGCCAAGGGTCAATCAAGATTAGTCCG | 3.02 | 2.94 | 0.134 | 2.96 | -0.379 | 4.64 | 8.14 | 7.68 | 6.29 | 8.3 | 1.29 | 3.74 | -0.502 | -0.4 | 1.86 | 3.34 | -0.202 | 4.28 | -0.127 | 3.33
GCGACTGGGGCAAAGCCGGTTACCATAAGGTTGG | -0.281 | -0.532 | -0.832 | -0.581 | -1.01 | 0.472 | 0.627 | 0.491 | -0.849 | -0.0511 | 3.46 | 2.75 | -0.287 | -1.49 | -0.424 | -0.547 | -0.627 | -0.45 | -0.427 | 0.632
AGAACGAGGGCAATGAGTTGATAACACGGGTGGC | 0.198 | 0.102 | -0.716 | -0.182 | -0.584 | 1.28 | 1.84 | 0.983 | 0.0129 | 0.611 | 2.99 | 2.45 | -0.222 | 0.293 | -0.128 | 1.53 | 4.8 | 0.19 | -0.633 | 2.05
TCATATAGGTGAATGCTAGGTGAAAGTCCGATCT | 1.13 | 0.917 | -0.0779 | 0.789 | -0.221 | 2.55 | 2.75 | 3.13 | 3.54 | 3.07 | 6.19 | 5.78 | 1.9 | 1.82 | 1.06 | 0.532 | -0.173 | 1.33 | 0.882 | 1.22
TCTTCTAGATCAGCAGGTTAAGAAAGCTGGCCAA | 0.108 | 0.0628 | -0.37 | 0.225 | 0.0387 | 0.759 | -0.499 | 1.53 | 2.84 | 2.08 | 1.75 | 0.956 | -0.541 | -0.141 | -0.0964 | 0.0261 | -0.795 | 0.252 | -0.167 | 0.235
TCTTGTAGATCAGAAGGTTAAGAAAGCTGGCCAA | 0.619 | 1.02 | 0.09 | 1.16 | -0.193 | 1.54 | 0.167 | 2.4 | 3.46 | 3.03 | 1.98 | 0.611 | 0.0732 | -0.22 | 0.201 | 0.61 | 0.0531 | 0.924 | 0.498 | 1.07
TCGATTAGTTGAAGGGCAACCGACGAGTCCGTTT | 0.259 | 0.194 | -0.152 | 0.106 | -0.503 | 0.295 | -0.114 | 1.19 | 2.74 | 1.85 | 1.72 | 0.195 | 0.000817 | 0.136 | -0.0561 | 0.157 | 0.0884 | 0.128 | 0.353 | 1.2
TAGCCCAGGTCATTCAGGGGCCAGTATAGAAAGC | 5.03 | 4.14 | 0.808 | 2.98 | 0.952 | 3.9 | 2.2 | 2.46 | 0.688 | 1.57 | 0.643 | 2.16 | -0.0273 | 0.498 | 2.32 | 3.28 | 0.378 | 3.94 | 0.0689 | 3.67
GCGACTGGTGCATCAGCAGGTTACCATAACTTAA | -0.753 | -0.531 | -0.541 | -0.267 | -1.02 | -0.237 | -0.0578 | -0.215 | -0.641 | -0.986 | -0.556 | -0.572 | -1.07 | -0.356 | -0.496 | -0.248 | -0.653 | -0.046 | -1.22 | -0.228
CCCATTAGTTGACCATAAGGGCAACCGAAGCTCG | 1.1 | 0.851 | 0.582 | 0.755 | 0.614 | 0.65 | 0.359 | 0.482 | -0.068 | 0.346 | -0.253 | 0.593 | 0.0546 | -0.0766 | 2.18 | 0.867 | 0.974 | 1.05 | 1.57 | 1.7
CCTCGGAGGACAGTAGGTCAGAGCTGTCCGCTTT | 0.394 | 0.75 | -0.0267 | -0.0579 | -0.769 | 1.64 | 0.253 | 1.47 | -0.726 | 0.521 | 2.48 | 3.2 | -0.95 | -1.78 | 0.409 | 0.0704 | -0.598 | 0.582 | 0.337 | 1.97
CAGCGTAGGTCAGGGCCAGTATAGGAGGAACGTT | 1.79 | 1.23 | -0.344 | 0.759 | -1.03 | 2.46 | 0.896 | 0.918 | -0.272 | 0.0961 | 0.838 | 1.03 | -0.58 | -1.66 | 0.304 | 0.605 | -0.644 | 1.04 | 0.00652 | 3.43
CAGCCTAGATCAGGGCCAGTATAGGAGGAACGTT | -0.83 | -0.998 | -0.438 | -1.08 | -1.15 | -0.772 | 0.274 | -0.997 | -0.386 | -0.789 | -0.475 | -0.568 | -0.718 | -0.931 | -0.197 | -0.797 | -0.456 | -0.741 | -0.525 | -0.399
